L3MBTL1 inh = L3MBTL1 (human) inhibition; AID 485360; Potency, µM (titrated, usually from 57.1 µM), without a hit: at the highest dose activity, negative = inhibition, usual class: inhibitors; Q9Y468; AlphaScreen L3MBTL1–H3K9me1 peptide binding; hit rate 0.66% among 230,000; note: % is set by controls: 0 for no effect and ±100 for the full control effect; nearly all actives have a fitted effect of over 60% in size
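AlphaScreen assay: L3MBTL1 (50 nM final) was preincubated 30 min at room temperature with biotinylated H3(1-15)K9me1 peptide (75 nM final), then 30 min with library compounds; streptavidin donor and nickel chelate acceptor beads (10 ug/mL final) added, 30 min dark.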
BAZ2B inh = inhibitors of human BAZ2B bromodomain; Q9UIF8; AlphaScreen BAZ2B-H3K14Ac peptide displacement; Potency, µM (doses to about 114 µM), for the others: at the highest dose activity change, negative = inhibition, hits mostly inhibitors; hit rate 4.4% among 360,000; AID 504333; note: % is set by controls: 0 for no effect and ±100 for the full control effect; nearly all actives have a fitted effect of over 60% in size
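AlphaScreen displacement: compounds (up to 110uM) incubated 30 min at room temperature with a preformed 50 nM BAZ2B/50 nM biotinylated H3K14Ac peptide complex in PBS pH 7.4 with Tween-20. Donor and acceptor beads at 10 ug/mL final added, 20 min light-protected before reading.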
HP1b binding inh = blocks HP1-beta chromodomain binding to methylated histone tails; AlphaScreen HP1-beta / biotin-H3K9me3 peptide binding; Potency, µM (titrated, usually from 114 µM), without a hit: at the highest dose activity change, negative = inhibition, hits mostly inhibitors; hit rate 0.56% among 390,000; AID 540317; note: nearly all actives have a fitted effect of over 70% in size
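AlphaScreen: HP1-beta (50 nM) preformed 30 min with biotin-H3(1-18)K9me3 peptide (50 nM) in PBS pH 7.4, 0.01% Tween-20. Compound added for 30 min at RT, then streptavidin donor/nickel chelate acceptor beads (10 ug/mL) for 30 min.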
Sfp PPTase inh = Sfp phosphopantetheinyl transferase inhibition | Potency, µM, inactives show largest response in the series, negative = inhibition, usual class: inhibitors | AID 1490 | Q9F4F7 | Biochemical Sfp PPTase activity, qHTS | hit rate 3.5% among 310,000;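 note: the enzyme is Sfp with the accession as filed and its product quenches rhodamine fluorescence; 0% = enzyme reaction without inhibitor and -100% = no enzyme wells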
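Step 1, compound plus 15 nM Sfp-PPTase, 15 min, room temperature. Step 2, add rhodamine-CoA (5 uM) and BHQ-2-YbbR (12.5 uM). Step 3, read 525/598 nm fluorescence at 0 and 30 min.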
G9a block = G9a (human) methyltransferase inhibition. Q96KQ7. G9a H3K9 monomethylation, AlphaScreen, 2 h. Potency, µM (highest dose often 102 µM), for the others: at the highest dose activity, negative = inhibition, hits mostly inhibitors. hit rate 8.8% among 350,000; note: % is set by controls: 0 for no effect and ±100 for the full control effect; nearly all actives have a fitted effect of over 75% in size
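G9a (20 nM) preincubated 15 min RT with compounds, then 500 nM biotinylated H3K9 peptide and 20 uM SAM added; 2 h RT reaction. Monomethyl-H3K9 product detected by AlphaScreen with anti-H3K9me1 antibody, streptavidin donor and anti-rabbit IgG acceptor beads.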
JMJD2A Tudor = blocks the human JMJD2A Tudor domain; O75164; AlphaScreen JMJD2A-Tudor / H3K4me3 peptide binding; Potency, µM (series often up to 114 µM), inactives show at the top dose activity change, negative = inhibition, hits mostly inhibitors; hit rate 4.4% among 390,000; note: % is set by controls: 0 for no effect and ±100 for the full control effect; nearly all actives have a fitted effect of over 50% in size
* marks the source's active call; other numbers are inactive results; ? = inconclusive; . = no result given; [ ] = another dose, or the depositor's remark. The list is not random: actives were taken first. Their share in the collection is about 12%. Calls come from the whole dose curve; as a rule, active = well fitted curve in the direction sought with a large enough effect; inconclusive = small, poorly fitted or top-dose-only effect, or another doubt; inactive = no such curve, though single readings can be large; an effect the other way counts as inactive or inconclusive. Potency is the fitted concentration of half-maximal effect.

SMILES | L3MBTL1 inh | BAZ2B inh | HP1b binding inh | Sfp PPTase inh | G9a block | JMJD2A Tudor
CC(OC(=O)CCN1C(=O)c2cccc([N+](=O)[O-])c2C1=O)C(=O)Nc1cc(Cl)cc(Cl)c1 (stereo not drawn) | -2% | -34% | 4% | -12% | 25µM* | -23%
Cc1cccc(NC2=NC3(CCCCC3)N=C(N)N2)c1 | . | . | 14% | . | . | -10%
CN(C(=O)C1CCCCC1)C1(C)CCS(=O)(=O)C1 (stereo not drawn) | 4% | 6% | 1% | . | -29% | -1%
O=C(CN1CCCC1)Nc1cc(F)ccc1F | 6% | 1% | 30% | 11% | 3% | -13%
CN(CC(=O)Nc1ccc(N2CCOCC2)cc1)CC(=O)Nc1ccc([N+](=O)[O-])cc1Br | 23% | -27% | 16% | -5% | -35% | -20%
CCOc1ccc(-c2nnc(SCC(=O)Nc3cccc(OC)c3)nc2-c2ccc(OCC)cc2)cc1 | . | -6% | 18% | . | -16%[59 µM] | -28%
CCN(CC(=O)Nc1cc(Cl)cc(Cl)c1)CC(=O)NC1CCS(=O)(=O)C1 (stereo not drawn) | 0% | . | 18%[57 µM] | . | . | -5%
O=C(CN1CCCC1)N1CCCc2ccccc21 | -7% | 50µM* | ? | -16% | . | 3.5µM*
COc1ccc(C(=O)NC(=S)N2CCN(c3ccccc3O)CC2)cc1 | -7% | . | 18% | . | . | -20%
COc1ccccc1C(=O)Nc1cc(Cl)ccc1O | -3% | -1% | 10% | -10% | 56µM* | -10%
Cc1cccc(NNC(N)=S)c1 | -14% | ? | -16% | 14µM* | 40µM* | -19%
O=C(c1cccc([N+](=O)[O-])c1)N1CCOCC1 | 12% | 1% | 46% | 8% | 22%[59 µM] | -6%
COC(=O)c1c(NC(=O)CCCOc2ccc(C)cc2)sc2c1C(C(=O)OC)CC2 (stereo not drawn) | . | ? | ? | . | 1.1µM* | -23%
COC(=O)c1ccc(C(NC(=O)OCc2ccccc2)/C(C)=C/[C@@H](C)C(=O)NCCN2CCOCC2)cc1 (stereo partly drawn) | . | . | . | 25% | . | .
CCc1ccc(-n2nc3ccc(NC(=O)c4cc5ccccc5o4)cc3n2)cc1 | . | 1% | 30% | . | 2%[59 µM] | 8%
COc1ccc(Oc2ncc3nc(-c4cccs4)c(=O)n(CCC#N)c3n2)cc1 | . | . | . | 9% | 1%[0.501 µM] | .
C[C@@H](NC(=O)/C(C#N)=C/c1ccc(O)c(O)c1)c1ccccc1 | -27% | 35µM* | ? | -28% | 2.8µM* | 40µM*
Cc1ccc(NC(=O)CC2Oc3ccccc3NC2=O)cc1C (stereo not drawn) | . | -15% | 47% | . | 6%[59 µM] | -15%
O=C(N/N=C/c1cccc([N+](=O)[O-])c1)c1ccc(CN2CCOCC2)cc1 | 8% | -2% | 45% | 9% | -7%[59 µM] | -25%
Cc1ccc(-n2c(Cc3cccn3C)nnc2SCC(=O)N2CCc3ccccc32)cc1 | 0% | 50µM* | ? | -14% | 45µM* | ?
O=C(NCc1ccccc1F)C1CCN(Cc2cc3ccccc3n2Cc2cccc(Cl)c2)CC1 | . | -19% | 24% | . | -1%[59 µM] | -14%
FC(F)Oc1cccc2cccnc12 | 3% | -5% | 12% | 4% | -7%[59 µM] | -1%
CC(C)[C@H](NC(=O)C1CC(=O)N(c2ccc3c(c2)OCO3)C1)C(=O)NC1CCCC1 (stereo partly drawn) | . | ? | 65% | 3% | 56µM* | 21%
CN1CCN(c2ccc(S(=O)(=O)N3CCCCC3)cc2NC(=O)/C=C/c2ccc(OC(F)F)cc2)CC1 | -12% | -38% | -25% | . | 45µM* | -34%
COc1ccc(-c2nnc(SCC(=O)NC(=O)NCc3ccccc3)o2)cc1 | . | -22% | 20% | ? | 45µM* | -23%
SMILES | L3MBTL1 inh | BAZ2B inh | HP1b binding inh | Sfp PPTase inh | G9a block | JMJD2A Tudor
CN(C)CCCN(C(=O)CCOc1ccccc1)c1nc2c(F)cccc2s1 | . | . | 23% | 50µM* | 22µM* | -32%
O=C(Nc1nc(-c2ccccn2)cs1)c1ccco1 | . | 7.9µM* | -22% | -50% | 20µM* | 56µM*
Cc1sc2nc(CSc3nnnn3-c3ccc(Cl)cc3)[nH]c(=O)c2c1C | -13% | 1% | 4% | 79µM* | ? | -22%
Cn1c(=O)[nH]c(=O)c2c1nc(Br)n2C/C=N/Nc1ccccc1 | . | ? | 37% | 56µM* | ? | -31%
COc1ccc(C2C(C(=O)OCC3CCCO3)=C(C)NC3=C2C(=O)CC(c2ccco2)C3)cc1O (stereo not drawn) | -21% | -11%[57.1 µM] | -16% | 56µM* | -17% | -20%[57.1 µM]
CCOc1ccc(-c2nn(-c3ccccc3)cc2/C=C2\SC(N)=NC2=O)cc1C | 5% | -10% | 9% | -2% | 1% | -26%
CCN(CC)c1ccc(NC(=O)COCc2cc(-c3ccc4c(c3)OCO4)on2)c(C)c1 | . | 22µM* | ? | . | 4.5µM* | 20µM*
O=c1c(C=Nc2ccc(Cl)cc2)c[nH]n1-c1cccc(Cl)n1 | 6% | -6% | 18% | -4% | -17%[12.7 µM] | 25µM*
Cc1cccc(CNc2nc(-c3ccccc3CN(C)C)nc3ccccc23)c1 | . | . | . | -20% | . | .
CCN(CC)CCN1C(=O)C(O)=C(C(C)=O)C1c1ccc(OC)c(OC)c1 (stereo not drawn) | 1% | 0% | 50% | -8% | ? | 9%
Cc1c(N2C(=O)CSC2c2ccco2)c(=O)n(-c2ccccc2)n1C (stereo not drawn) | 7% | 2% | 8% | 24% | -13% | 1%
COc1ccccc1C1c2[nH]c3ccccc3c2CCN1Cc1cnc(C)s1 (stereo not drawn) | -2% | -10% | 21% | 8% | -12% | -1%[11.4 µM]
Cn1c2ccc(F)cc2c2ncn(Cc3ccco3)c(=O)c21 | . | -3% | 23% | 50µM* | -28%[59 µM] | -12%
COc1cc(NC(=O)CN2Cc3ccccc3C2=O)cc(OC)c1OC | . | 4% | 25% | . | 2%[59 µM] | 2%
CCc1ccc(Oc2nc3c(C)cccn3c(=O)c2/C=C(\C#N)c2nc3ccccc3s2)cc1 | . | 2% | 28% | . | -7%[59 µM] | 2%
Cc1cccc2sc(NNC(=O)c3ccc(S(=O)(=O)N4CCc5ccccc5C4)cc3)nc12 | ? | 4µM* | -15% | ? | 40µM* | 8.9µM*
O=C1/C(=C\c2cccs2)N=C(c2cccs2)N1Nc1ccccc1 | . | ? | -17% | 9% | 40µM* | ?
